In PubChem BioAssay AID1159580 (chemical genetic matrix, 2015):
Several values for one entry are separate records, joined by “and”; a condition that tells them apart may be missing. Equal values may be shown once. About 2,000 (36%) of roughly 5,500 compounds were called active. About 18% were inconclusive and are not listed. No stated cut-off is given here; in the data, active means normalized growth mostly below about 0.91 (no sharp cut-off); inconclusive means no clear call, values can overlap the other calls; inactive means mostly above about 0.92. Some of the results follow.

Assay: chemical genetic growth profiling, strain panel (AID 1159580);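 further: tested at 20 µM; growth read once vehicle control cultures reached saturation at 30 °C; 1 = growth at the plate median or of vehicle wells; lower values mean less growth of the strain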
Settings: S. cerevisiae deletion strains, growth OD

Measured: normalized growth

O=c1cc(-c2ccccc2)oc2cc(O)c(O)c(O)c12
inactive: locus YBR021W, strain FUR4, hits give low values 0.885
active: locus YAL013W, strain DEP1, hits give low values 0.367 | locus YAL021C, strain ccr4, hits give low values 0.0818 | locus YAL026C, strain drs2, hits give low values 0.198 | locus YAL030W, strain snc1, hits give low values 0.562 | locus YBL061C, strain skt5, hits give low values 0.449 | locus YBR009C, strain hhf1, hits give low values 0.535 | locus YBR023C, strain chs3, hits give low values 0.279 | locus YBR171W, strain sec66, hits give low values 0.386 | locus YBR229C, strain ROT2, hits give low values 0.458 | locus YBR231C, strain swc5, hits give low values 0.29 | locus YBR279W, strain paf1, hits give low values 0.574 | locus YCL011C, strain gbp2, hits give low values 0.565 | locus YCL016C, strain dcc1, hits give low values 0.683 | locus YCL029C, strain bik1, hits give low values 0.174 | locus YCL069W, strain vba3, hits give low values 0.608 | locus YCR088W, strain abp1, hits give low values 0.604 | locus YDL005C, strain med2, hits give low values 0.636 | locus YDL035C, strain GPR1, hits give low values 0.402 | locus YDL040C, strain nat1, hits give low values 0.612 | locus YDL074C, strain BRE1, hits give low values 0.219 | locus YDL101C, strain DUN1, hits give low values 0.115 | locus YDL134C, strain PPH21, hits give low values 0.586 | locus YDL185W, strain tfp1, hits give low values 0.549 | locus YDL192W, strain arf1, hits give low values 0.512 | locus YDR001C, strain nth1, hits give low values 0.721 | locus YDR069C, strain doa4, hits give low values 0.127 | locus YDR101C, strain arx1, hits give low values 0.176 | locus YDR137W, strain rgp1, hits give low values 0.161 | locus YDR150W, strain NUM1, hits give low values 0.591 | locus YDR159W, strain sac3, hits give low values 0.148 | locus YDR162C, strain NBP2, hits give low values 0.224 | locus YDR195W, strain ref2 0.327 | locus YDR297W, strain sur2, hits give low values 0.445 | locus YDR318W, strain mcm21, hits give low values 0.589 | locus YDR334W, strain swr1, hits give low values 0.351 | locus YDR335W, strain msn5, hits give low values 0.138 | locus YDR388W, hits give low values 0.555 | locus YDR392W, strain spt3, hits give low values 0.562 | locus YDR502C, strain sam2, hits give low values 0.214 | locus YEL003W, strain gim4, hits give low values 0.291 | locus YEL037C, strain rad23, hits give low values 0.407 | locus YEL061C, strain CIN8 (second series), hits give low values 0.695 | locus YEL061C, strain CIN8, hits give low values 0.496 | locus YER015W, strain faa2, hits give low values 0.287 | locus YER016W, strain bim1, hits give low values 0.736 | locus YER110C, hits give low values 0.851 | locus YER111C, strain swi4, hits give low values 0.113 | locus YER155C, strain BEM2 (second series), hits give low values 0.338 | locus YER155C, strain BEM2, hits give low values 0.449 | locus YER167W, strain BCK2, hits give low values 0.573 | locus YFR010W, strain ubp6, hits give low values 0.218 | locus YGL078C, strain dbp3, hits give low values 0.84 | locus YGL086W, strain mad1, hits give low values 0.636 | locus YGL167C, strain pmr1, hits give low values 0.396 | locus YGL173C, strain kem1, hits give low values 0.23 | locus YGL227W, strain vid30, hits give low values 0.677 | locus YGL240W, strain doc1, hits give low values 0.657 | locus YGL248W, strain PDE1, hits give low values 0.561 | locus YGL253W, strain hxk2, hits give low values 0.485 | locus YGR078C, strain PAC10, hits give low values 0.536 | locus YGR135W, strain pre9, hits give low values 0.443 | locus YGR229C, strain SMI1, hits give low values 0.107 | locus YGR252W, strain gcn5, hits give low values 0.576 | locus YHR013C, strain ard1, hits give low values 0.504 | locus YHR027C, strain rpn1, hits give low values 0.295 | locus YHR030C, strain SLT2, hits give low values 0.304 and 0.677 | locus YHR079C, strain IRE1 (second series), hits give low values 0.139 | locus YHR079C, strain IRE1, hits give low values 0.612 | locus YHR094C, strain hxt1, hits give low values 0.699 | locus YHR129C, strain ARP1, hits give low values 0.531 | locus YHR142W, strain chs7, hits give low values 0.285 | locus YHR200W, strain rpn10, hits give low values 0.604 | locus YIL066C, strain RNR3, hits give low values 0.425 | locus YIL073C, strain SPO22, hits give low values 0.381 | locus YIL125W, strain kgd1, hits give low values 0.808 | locus YIR030C, strain dcg1, hits give low values 0.359 | locus YJL092W, strain hpr5, hits give low values 0.531 | locus YJL095W, strain BCK1 (second series), hits give low values 0.218 | locus YJL095W, strain BCK1, hits give low values 0.0738 and 0.684 | locus YJL115W, strain asf1, hits give low values 0.648 | locus YJL129C, strain trk1, hits give low values 0.312 | locus YJL134W, strain LCB3, hits give low values 0.588 | locus YJL154C, strain vps35, hits give low values 0.68 | locus YJL164C, strain tpk1, hits give low values 0.347 | locus YJL166W, strain qcr8, hits give low values 0.437 | locus YJL168C, strain set2, hits give low values 0.808 | locus YJL187C, strain SWE1 (second series), hits give low values 0.106 | locus YJR043C, strain POL32, hits give low values 0.288 | locus YJR066W, strain TOR1, hits give low values 0.68 | locus YJR075W, strain HOC1, hits give low values 0.558
